AMPAR-TARP mod = modulates AMPAR-stargazin complexes | calls only at 30 µM | O88602+P19491 | hit rate 3.5% among 40,000 | AID 1259245 | HEK293 GluA2+stargazin, membrane potential dye (FDSS), glutamate EC50; hits were called plate by plate, in both directions;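 active = any of four per-well response measures lying three or more SD from its plate-wide compound average, in either direction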
GIRK2 activator = Activators of human GIRK2-containing channels | activation (% efficacy), % for hits at 37.5 µM | 34,000 tested, under 10 active | HEK293 GIRK2/NPY4 cells, thallium flux fluorescence | P48051;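 active = primary screen hit, no activity in plain HEK293 cells, and in GIRK2-only cells above 5% efficacy rising with concentration; inactive = the rest, including fluorescent compounds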;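 note: efficacy is normalized control-subtracted fluorescence 15 s after thallium addition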
Target sequence (P48051 whole entry, looked up): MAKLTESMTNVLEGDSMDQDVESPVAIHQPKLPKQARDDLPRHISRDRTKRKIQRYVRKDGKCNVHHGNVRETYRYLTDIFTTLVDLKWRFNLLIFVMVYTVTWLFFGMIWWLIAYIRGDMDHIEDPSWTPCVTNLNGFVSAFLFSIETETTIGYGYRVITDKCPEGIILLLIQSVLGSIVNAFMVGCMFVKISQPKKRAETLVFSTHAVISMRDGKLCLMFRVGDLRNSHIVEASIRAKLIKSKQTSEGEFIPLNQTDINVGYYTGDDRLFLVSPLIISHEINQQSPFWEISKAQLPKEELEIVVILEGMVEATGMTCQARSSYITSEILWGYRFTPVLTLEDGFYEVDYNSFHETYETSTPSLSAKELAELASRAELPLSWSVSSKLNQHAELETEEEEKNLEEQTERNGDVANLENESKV
Large screens that a line does not name were inactive; [ ] = remark or other dose. Only a selection was taken, and hits are over-represented in it overall.

Cn1c(=O)c2c(nc(N3CCOCC3)n2CCSc2nnnn2-c2ccccc2)n(C)c1=O	none (no result: GIRK2 activator)
COc1cccc(OC)c1C(=O)NCC1(O)CCCC1	none
COc1cccc(S(=O)(=O)NCCC(O)C2CC2)c1 (stereo unspecified)	AMPAR-TARP mod active
CCCc1nnc2c(=O)n(-c3cc(C)cc(C)c3)ccn12	AMPAR-TARP mod active
COc1ccccc1C(=O)NNC(=O)c1cccn(Cc2ccc(F)cc2)c1=O	none
Cc1ccc(-n2ccnc2N2CCN(C(=O)c3ccc4ccccc4c3)CC2)cc1	none
CC(C)CCNC(=O)C(=O)Nc1c2c(nn1-c1ccc(F)cc1)CSC2	none
Nc1ccc2c3c(cccc13)C(=O)N(c1ccccc1)C2=O	AMPAR-TARP mod active (no result: GIRK2 activator)
N#C/C(=C\c1cccs1)c1nc2ccccc2s1	AMPAR-TARP mod active (no result: GIRK2 activator)
COc1cccc2cc(-c3nnc(NC(=O)c4ccccc4)o3)oc12	none (no result: GIRK2 activator)
Cc1ccc(Nc2ccc(NC(=O)Cc3c[nH]c4ccccc34)cc2)nn1	none
Cc1ccc(S(=O)(=O)c2cnc(SCC(=O)NC3CCCCC3)[nH]c2=O)cc1Cl	none
COc1ccc(OC)c(S(=O)(=O)NCCCN2CCOC(c3ccccc3)C2)c1 (stereo unspecified)	none (no result: AMPAR-TARP mod)
O=c1nc(SCc2cccc([N+](=O)[O-])c2)c2c(n1CCCO)CCC2	none
Cc1cccc(Cn2c(C3CC(=O)N(C(C)(C)C)C3)nc3ccccc32)c1 (stereo unspecified)	AMPAR-TARP mod active (no result: GIRK2 activator)
Cc1c(C(=O)N2CCC(c3nnc(-c4ccco4)s3)CC2)cnn1-c1ccccc1	none
CSc1nn(CC(=O)Nc2ccc3c(c2)OCCO3)c(N)c1-c1nc(-c2ccccc2)no1	none
CC1=C(C(=O)OC(C)(C)C)C(c2ccccc2F)NC(=O)N1 (stereo unspecified)	AMPAR-TARP mod active (no result: GIRK2 activator)
O=[N+]([O-])c1ccc(Nc2ccc(S(=O)(=O)Nc3nccs3)cc2)c([N+](=O)[O-])c1	GIRK2 activator 14%[18.8 µM]
Cc1ccc(S(=O)(=O)N2CCN(CC(O)COc3ccc4ccccc4c3Cl)CC2)cc1 (stereo unspecified)	none (no result: GIRK2 activator)
Cc1ccc(CNC(=O)CC2Nc3cc(C)c(C)cc3NC2=O)cc1 (stereo unspecified)	AMPAR-TARP mod active (no result: GIRK2 activator)
CCc1ccc(N2CCCn3c2nc2c3c(=O)n(CC(N)=O)c(=O)n2C)cc1	none (no result: GIRK2 activator)
Cc1ccc(CNC(=O)c2cc3c(=O)n4ccccc4nc3n(Cc3ccco3)c2=N)cc1	none
CCCCCn1c(C)c(C)n2c3c(=O)n(C)c(=O)n(C)c3nc12	none
COc1ccc(-n2nc3c(c2NC(=O)C(=O)N2CCCCC2)CS(=O)(=O)C3)cc1	none
COc1ccc(S(=O)(=O)Nc2ccccc2C(=O)Nc2ccc([N+](=O)[O-])cc2OC)cc1	AMPAR-TARP mod active
Cc1cccc(C)c1OCC(O)Cn1c(C2CC2)nc2ccccc21 (stereo unspecified)	none
O=C(Nc1cc(-c2cccs2)nn1CCO)C1(c2ccccc2)CCOCC1	none
Cc1ccnc(NS(=O)(=O)c2ccc(NC(=O)c3nc(-c4cnccn4)no3)cc2)n1	none
COc1ccc(S(=O)(=O)NCC(c2cccs2)N2CCOCC2)cc1C (stereo unspecified)	none (no result: GIRK2 activator)
O=C(CSCc1ccccc1)Nc1nnc(-c2ccc3c(c2)CCCC3)o1	none
O=C1/C(=C/c2cccs2)Oc2cc(O)ccc21	AMPAR-TARP mod active (no result: GIRK2 activator)
COc1cccc2sc(N(CCN(C)C)C(=O)c3cc(C)n(C)n3)nc12	AMPAR-TARP mod active
CN(C)CCN(C(=O)c1ccn(C)n1)c1nc2ccc(Cl)cc2s1	AMPAR-TARP mod active
Cc1ccc(-n2nnc(C(=O)Nc3ccc(C)c(Cl)c3)c2N)cc1C	none (no result: GIRK2 activator)
COc1ccc(-c2nn(-c3ccccc3)cc2/C=C(\C#N)c2[nH]nc(N)c2C#N)cc1	none
O=C(Nc1ccc2c(c1)CN(C(=O)c1cccs1)CC2)C1CC(=O)N(c2ccc(Cl)cc2)C1 (stereo unspecified)	none
COc1cc([N+](=O)[O-])ccc1NC(=O)c1ccc(=O)n(Cc2ccccc2Cl)c1	none
O=C(/C=C/c1ccc([N+](=O)[O-])cc1)N(CCN1CCOCC1)c1nc2ccccc2s1	none (no result: GIRK2 activator)
COc1ccccc1NC(=O)C(C)Sc1nnnn1-c1ccc(Cl)cc1 (stereo unspecified)	none (no result: GIRK2 activator)
O=C(NCCCn1cccc1)c1ccccc1C(F)(F)F	none
Cc1cc(C)c2c(n1)sc1c(N3CCN(CCO)CC3)ncnc12	AMPAR-TARP mod active
COc1ccc(S(=O)(=O)N2CCCc3cc(NC(=O)C4CCCC4)ccc32)cc1	none (no result: GIRK2 activator)
CN(Cc1ccco1)S(=O)(=O)c1ccc(C(=O)Nc2nc(-c3ccc(C#N)cc3)cs2)cc1	none (no result: GIRK2 activator)
COc1cccc(N2C(=O)N(CC(=O)NCc3ccccc3)c3ccccc3S2(=O)=O)c1	none
C=C(C)CN1CCN(c2cc(C)nc3c(-c4ccccc4)c(CC)nn23)CC1	none
COC(=O)c1c(NC(=O)c2ccn(C)n2)sc2c1CCN(Cc1ccccc1)C2	AMPAR-TARP mod active
Cn1c(=O)c2c(nc(N=Nc3c(O)[nH]c4ccccc34)n2Cc2ccccc2)n(C)c1=O	none (no result: GIRK2 activator)
CC1(C)N=C(SCC(=O)Nc2ccc(F)cc2F)C(c2ccccc2)=N1	none
COc1ccc(Cl)cc1C(=O)NCC(O)(c1cccs1)C1CC1 (stereo unspecified)	AMPAR-TARP mod active
CN1C(=O)C2C(c3ccc([N+](=O)[O-])cc3)NN(C)C2C1=O (stereo unspecified)	AMPAR-TARP mod active (no result: GIRK2 activator)
CCOc1cn(-c2ccc(F)cc2)nc1C(=O)NCCOC	none
CC(=O)Cn1c(=O)c2c(nc3n(-c4ccc(F)cc4)c(C)c(C)n23)n(C)c1=O	none (no result: GIRK2 activator)
CCOc1cc(C)ccc1S(=O)(=O)N1CC(C)CC(C)C1 (stereo unspecified)	AMPAR-TARP mod active (no result: GIRK2 activator)
O=S(=O)(NCC(O)c1ccc(C(F)(F)F)cc1)c1ccc2c(c1)OCCO2 (stereo unspecified)	none
CCn1ccc(C(=O)N=c2sc3cc(S(C)(=O)=O)ccc3n2CCSC)n1	none (no result: AMPAR-TARP mod)
O=C(c1cccc([N+](=O)[O-])c1)N(CCN1CCOCC1)c1nc2ccc(F)cc2s1	none (no result: GIRK2 activator)
COCCn1c(N2CCN(Cc3cc(C)ccc3C)CC2)nc2c1c(=O)[nH]c(=O)n2C	none (no result: GIRK2 activator)
CSc1ccccc1NC(=O)c1cc2n(n1)C(C(F)(F)F)CC(c1ccco1)N2 (stereo unspecified)	none (no result: GIRK2 activator)
O=C(NCC(c1ccsc1)N1CCc2ccccc2C1)C1CC1 (stereo unspecified)	AMPAR-TARP mod active
CC(C)N(CC#CCNS(=O)(=O)c1ccc(OC(F)(F)F)cc1)C(C)C	AMPAR-TARP mod active (no result: GIRK2 activator)
COc1ccc(C(=O)NCCCn2nc(-c3ccc(F)cc3)ccc2=O)c(OC)c1	none
COc1ccc(-n2c(C)nc3ccc(NC(=O)c4ccc(F)c(F)c4)cc3c2=O)cc1	AMPAR-TARP mod active (no result: GIRK2 activator)
Cc1nnc(SCCn2c(N3CCOCC3)nc3c2c(=O)n(C)c(=O)n3C)s1	AMPAR-TARP mod active (no result: GIRK2 activator)
O=C(NCCCn1cccc1)c1c(F)cccc1F	AMPAR-TARP mod active
COc1ccc(NC(=O)CSc2nc3ccccc3nc2N2CCOCC2)cc1	none
CCCc1ccc(S(=O)(=O)Nc2ccc3c(c2)N(C(=O)C(C)(C)C)CC3)cc1	AMPAR-TARP mod active
Cn1c(=O)c2c(ncn2CC2CC2)n(C)c1=O	none (no result: GIRK2 activator)
O=C(NCC1(O)CCCC1)C(=O)Nc1ccccc1	none
COc1ccc(-c2csc(NC(=O)c3ccc(SC(C)C)cc3)n2)c(OC)c1	AMPAR-TARP mod active (no result: GIRK2 activator)
COC(=O)c1sccc1S(=O)(=O)N(CC(=O)Nc1cc(C)ccc1C)c1ccc(Cl)cc1	none

Assay outcomes deposited in PubChem BioAssay by several laboratories.
